About 83,000 compounds went through this panel and 20% of them were active in at least one assay; those are over-represented in the sample as a whole.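 How to read the values: 0–100, growth inhibition (40 = 60% inhibited); 0, no net growth; -100 to 0, cell death (-40 = 40% of starting cells died; -100 = all dead).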 Values without a mark were called inactive. The source made the active and inactive calls. How the source made its calls: active means growth percent below 10; inactive means the rest.
Columns and labels:
Test in all cases: NCI-60 one-dose screen, 48 h (100 = growth as untreated, 0 = no growth, -100 = all killed)
Conditions in all cases: 10 µM unless noted
RPMI-8226 leukemia = tested on: RPMI-8226 leukemia
OVCAR-8 ovarian = tested on: OVCAR-8 ovarian
OVCAR-5 ovarian = tested on: OVCAR-5 ovarian
OVCAR-4 ovarian = tested on: OVCAR-4 ovarian
SK-OV-3 ovarian = tested on: SK-OV-3 ovarian
IGROV1 ovarian = tested on: IGROV1 ovarian
OVCAR-3 ovarian = tested on: OVCAR-3 ovarian
HS 578T breast = tested on: HS 578T breast
NCI/ADR-RES ovarian = tested on: NCI/ADR-RES ovarian
T-47D breast = tested on: T-47D breast

| Compound | growth (RPMI-8226 leukemia) | growth (OVCAR-8 ovarian) | growth (OVCAR-5 ovarian) | growth (OVCAR-4 ovarian) | growth (SK-OV-3 ovarian) | growth (IGROV1 ovarian) | growth (OVCAR-3 ovarian) | growth (HS 578T breast) | growth (NCI/ADR-RES ovarian) | growth (T-47D breast) |
| --- | --- | --- | --- | --- | --- | --- | --- | --- | --- | --- |
| N#Cc1cnc2cc(OC[C@H](O)CO)c(NC(=O)CC3CSSC3)cc2c1Nc1ccc(OCc2cccc(F)c2)c(Cl)c1 | -68.9% (active) | -54.6% (active) | -47.8% (active) | -62.9% (active) | -87.5% (active) | -41.8% (active) | -89.2% (active) | -44.7% (active) | 87.8% | -61.1% (active) |
| CCCCCCCCSc1ncnc2c1ncn2CO | 60.7% | 90.4% | 103% | 60.3% | 83.1% | 93.3% | 78.2% | 95.6% | 86.8% | 62% |
| C[C@]12CC[C@@H]3c4ccc(O)cc4CC[C@H]3[C@@H]1CC[C@@H]2NS(=O)(=O)c1cccc(Br)c1 | 44.4% | 67% | 97.7% | 53.9% | 90.7% | 53.1% | 58.8% | 73.8% | 56.2% | 37.4% |
| COc1cc2c(cc1OCCCCCn1c(-c3ccc(OCc4ccccc4)cc3)nc3cc(N4CCOCC4)ccc31)N=C[C@@H]1CCCN1C2=O | 19.4% | 21.2% | 9.51% (active) | 21.4% | 35.3% | -58.7% (active) | 4.07% (active) | 12.4% | 23.8% | 19% |
| O=NC1CC=CCC1c1ccccc1 (centres undefined) | 114% | 108% | 94.5% | 106% | 111% | 111% | 118% | 125% | 104% | 111% |
| Cc1cc([N+](=O)[O-])c(C)cc1C(=O)O | 115% | 103% | 93.7% | 111% | 99.2% | 110% | 106% | 107% | 103% | 83.5% |
| CCCCN(CCCC)CCCOC(=O)c1ccc(N)cc1 | 68% | 73% | 97% | 84.2% | 83.3% | 75.8% | 102% | 82.2% | 94.2% | 88% |
| CSc1nnc(C2=CC(=O)c3ccccc3C2=O)n1-c1ccccc1 | 72.2% | 94.6% | 113% | 99.2% | 93.7% | 80.4% | 91.6% | 112% | 98% | 78.4% |
| O=C(Nc1ccccc1Cl)c1cnc2ccc(C3CCNCC3)cn12 | 108% | 65.5% | 30.8% | 101% | 40.3% | -50.5% (active) | 62.2% | 9.47% (active) | 90.5% | 51.8% |
| C=C(C[C@@](O)(C(=O)Oc1ccccc1)C(=O)C1CCCCC1)c1ccccc1 | 92% | 101% | 103% | 97.8% | 105% | 110% | 106% | 106% | 101% | 96.2% |
| CCCCC1Nc2nc(SC)n(C)c(=O)c2CN(Cc2ccccc2)C1=O (centres undefined) | 67.5% | 99.9% | 100% | 103% | 93.8% | 106% | 113% | 165% | 89.7% | 93.2% |
| COc1ccc(-c2cn(-c3ccccc3)c(-c3ccccc3)n2)cc1OC | 25.8% | 75.3% | 119% | 67.3% | 209% | 83.7% | 37.2% | 103% | 86.2% | 131% |
| Cc1nc2cc(NC(=O)CN3CCN(CCN4C(=O)c5cccc6cccc(c56)C4=O)CC3)ccc2s1 | 28.9% | 30.2% | 72% | 61.4% | 66.3% | 44% | 74.3% | 69.5% | 45.9% | 50.7% |
| O=C(C(Br)Br)C(Br)C(Br)c1ccccc1 (centres undefined) | 78.1% | 88% | 108% | 43.1% | 116% | 84.3% | 1.96% (active) | 104% | 94.5% | 49.7% |
| COc1cc(C2NC(c3ccc(Cl)cc3)C(C)/C(=N/NC(N)=S)C2C)cc(OC)c1OC (centres undefined) | 74.2% | 87.3% | 98% | 87% | 101% | 89.7% | 98.6% | 98.1% | 94.1% | 82.7% |
| Cc1nn(-c2ccccc2)c2c1oc(=O)c1cc(Cl)ccc12 | 101% | 101% | 111% | 113% | 106% | 86.5% | 85.8% | 175% | 108% | 105% |
| N=C(N)/N=C(\CCc1nc2ccccc2[nH]1)c1nc2ccccc2[nH]1 | 105% | 105% | 90% | 107% | 108% | 114% | 109% | 99.4% | 93.4% | 99.7% |
| O=C1C(=O)c2ccc(Br)cc2-c2cc(Br)ccc21 | 25.9% | -1.14% (active) | 113% | -99% (active) | 81% | 68.7% | -48.6% (active) | 86.4% | -29.2% (active) | 20% |
| CC(C)(C)c1ccc(S(=O)(=O)O)s1 | 95.9% | 108% | 96.3% | 96.6% | 101% | -12.6% (active) | 115% | 88.8% | 106% | 97.9% |
| Cc1scc2c1N(C(=O)CN1CCN(C)CC1)c1ccccc1NC2=O | 113% | 102% | 118% | 101% | 105% | 108% | 108% | 112% | 108% | 102% |
| CC1=CSC2=NCCN12 | 106% | 112% | 107% | 103% | 110% | 108% | 113% | 110% | 100% | 109% |
| COc1ccc(C2=NN(C(C)=O)C(c3cc(OC)c(OC)c(OC)c3)C2)cc1 (centres undefined) | 93.9% | 108% | 111% | 112% | 108% | 92.8% | 88.6% | 244% | 83% | 92.1% |
| Oc1ccccc1C=Nc1ccccc1N=Cc1ccccc1O.[Cu+2] | 19.1% | 15.1% | 103% | 35.5% | 76% | 55.5% | 71.7% | 137% | 20.2% | 20.2% |
| COc1cc2c(cc1OCCCOc1ccc(-c3cc4ccccc4c4ccccc34)cc1)N=C[C@@H]1CCCN1C2=O | 0.228% (active) | -6.49% (active) | -69.5% (active) | -77.1% (active) | -19.3% (active) | -72.3% (active) | -48.4% (active) | -15.3% (active) | -46.1% (active) | -66.4% (active) |
| CCOC(=O)C1C(=O)OC2CCCCC21 (centres undefined) | 99.9% | 99.5% | 117% | 102% | 109% | 103% | 126% | 105% | 116% | – |
| COc1ccc(C(=O)Nc2nc(-c3ccc(Cl)cc3)cs2)cc1 | 94.4% | 103% | 87% | 108% | 87.1% | 112% | 111% | 94.3% | 120% | 89.1% |

From PubChem BioAssay (NCI)
